SW480 rerep: DNA re-replication induction in SW480 cells; SW480 DNA re-replication, Hoechst DNA content imaging, 48 h; Potency, µM (series often up to 46.1 µM), hits mostly activators; 1.8% of 340,000 active; AID 624297; further: nearly all actives have a fitted effect of over 55% in size
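First, 250 cells per well were seeded. Next, compound or vehicle (23 nL) was pinned in, plates sat 48 hr at 37 C. Finally Hoechst was added for 40 min before fluorescence scanning.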
RORg inh: blocks mouse ROR gamma transcriptional activity. 5.4% of 310,000 active. Potency, µM (highest dose often 53.6 µM), most hits filed as inhibitors. AID 2551. Drosophila S2 Gal4-RORgamma UAS-luciferase reporter, 20 h; further: nearly all actives have a fitted effect of over 60% in size
Target sequence (P51450 whole entry, looked up, the tested form may be a part): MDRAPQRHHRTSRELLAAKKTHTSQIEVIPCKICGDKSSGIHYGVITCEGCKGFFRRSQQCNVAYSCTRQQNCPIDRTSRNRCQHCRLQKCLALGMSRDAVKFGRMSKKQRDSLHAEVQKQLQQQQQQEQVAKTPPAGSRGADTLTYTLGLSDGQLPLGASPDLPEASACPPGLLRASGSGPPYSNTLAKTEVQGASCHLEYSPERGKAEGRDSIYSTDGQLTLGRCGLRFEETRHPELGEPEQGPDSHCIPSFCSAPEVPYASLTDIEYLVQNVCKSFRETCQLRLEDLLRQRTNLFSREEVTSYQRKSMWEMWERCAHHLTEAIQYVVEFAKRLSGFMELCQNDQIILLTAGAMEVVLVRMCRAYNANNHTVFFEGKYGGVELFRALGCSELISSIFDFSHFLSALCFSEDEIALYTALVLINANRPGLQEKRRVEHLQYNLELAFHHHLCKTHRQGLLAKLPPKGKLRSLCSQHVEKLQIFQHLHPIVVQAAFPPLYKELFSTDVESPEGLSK
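Stably transfected Drosophila Schneider cells are the test system, with ROR gamma fused to Gal4 and luciferase under UAS control; luminescence is read after 20 hr of 700 uM copper sulfate induction at ambient temperature.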
ELG1 repair inh: inhibitors of ELG1-dependent DNA repair in HEK293T cells | 2.3% of 330,000 active | Potency, µM (highest dose often 46.1 µM), hits mostly inhibitors | HEK293T ELG1-luciferase reporter, luminescence, 16 h; DNA damage induced by 5-fluorouridine; further: nearly all actives have a fitted effect of over 55% in size
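Reporter activity after DNA damage by 5-fluorouridine is monitored. Compound-treated cells incubate 16 hr at 37 °C, then ONE-Glo is added for 30 min before luminescence reading.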
MCF10A rereplic: induces DNA re-replication in MCF 10a normal breast cells. MCF 10A DNA re-replication, Hoechst nuclear intensity, 48 h. Potency, µM (doses to about 46.1 µM), hits mostly activators. 2.9% of 350,000 active; further: nearly all actives have a fitted effect of over 50% in size
Gal4-VP16 FLuc: Gal4-VP16 reporter inhibition counter-screen; Drosophila S2 Gal4-VP16 UAS-luciferase, luminescence, 20 h; Potency, µM (highest dose often 53.6 µM), usual class: inhibitors; 3.5% of 310,000 active; AID 2546;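 further: Gal4-VP16 expression switched on by copper sulfate through the metallothionein promoter; nearly all actives have a fitted effect of over 50% in size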
Numbers stand for hits; n = inactive; u = inconclusive; x = no result shown; [ ] = dose if it differs, or a comment. This is a sample that favours compounds with a hit; in the whole collection about 10% have one here. The call rests on the fitted dose curve; in most records, active means well fitted curve in the direction sought with a large enough effect; inconclusive means small, poorly fitted or top-dose-only effect, or another doubt; inactive means no such curve, though single readings can be large; an effect the other way counts as inactive or inconclusive.

SMILES | SW480 rerep | RORg inh | ELG1 repair inh | MCF10A rereplic | Gal4-VP16 FLuc
CCOc1ccc(Nc2cc(C)nc(-n3nc(C)cc3C)n2)cc1 | u | 0.16µM | u | u | 0.89µM
Cc1ccccc1CN(c1ccc(C(=O)N2CCc3ccccc3C2)cc1)S(C)(=O)=O | n | u | 15µM | u | u
CCOc1ccc(S(=O)(=O)N2CCN(Cc3ccco3)CC2)cc1 | n | n | n | n | n
C#CCOc1ccc(/C=C2\SC(=S)N(Cc3cccnc3)C2=O)cc1 | 14.6µM | n | n | 20.6µM | n
CCOC(=O)c1sc(NC(=S)NC(=O)c2ccccc2Cl)c(C(=O)OCC)c1C | n | n | n | n | n[0.365 µM]
Cc1cccc(NC(=S)NCCc2ccccc2)n1 | u | 0.56µM | u | n[9.22 µM] | 3.2µM
Cc1ccc(NC(=S)N2CCCCCC2)c(C)c1 | n | u | u | n | 17.8µM
COC(=O)c1ccc2c(c1)C(NC(C)=O)CCc1cc(OC)c(OC)c(OC)c1-2 (stereo not given) | 0.092µM | x | x | 0.116µM | x
O=C(N/N=C/c1ccc([N+](=O)[O-])o1)c1cc(-c2ccncc2)nc2ccccc12 | u | n | u | 5µM | n
Fc1ccc(-c2cn3ccccc3n2)cc1 | n | u | u | n | u
CCCCCCCCCc1nc2sc3c(c2c(=O)n1NC(=O)c1ccc([N+](=O)[O-])cc1)CC(C)(C)OC3 | n | u | n | 6.5µM | u
CN1CC(=O)NC1=NC(=O)c1cc(F)c(F)cc1Cl | n | 10µM | n | n | u
CCOc1ccc(CNC(=O)c2ccc3nc(N4CCOCC4)sc3c2)cc1 | n | n | n | n | u
CCCCCCc1cc2cc(C(=O)Nc3ccccc3)c(=O)oc2cc1O | 2.06µM | u | u | u | 4.47µM
COc1ccc(Nc2cc(C)nc(N3CCOCC3)n2)cc1 | n | n | u | n | n
Oc1ccc2cc(SSc3ccc4cc(O)ccc4c3)ccc2c1 | x | n | x | x | n
COc1ccccc1C(=O)NCCOc1ccc(C(C)(C)C)cc1 | n | u | n | n | u
COCCNC(=O)Cn1c(=O)n(CCCC(=O)NCc2ccc3c(c2)OCO3)c(=O)c2sccc21 | n | n | n | n | n
Cc1ccc(NC(=O)N2CCOCC2)c(C)c1 | n | n | n | n | n
N#CC1=C(N)C(C#N)(C#N)C(c2cccnc2)C2CC(c3ccccc3)CC=C12 (stereo not given) | n | 11µM | u | u | 18µM
CC(=O)Nc1ccc(S(=O)(=O)NCCC(=O)OCc2nc(N)nc(Nc3ccccc3C)n2)cc1 | n | x | u | u | x
COC(=O)N/N=C/c1cc(N=Nc2ccccc2Cl)ccc1O | n | 3.98µM | u | u | 15.8µM
CSCCC(NC(=O)c1ccco1)C(=O)NCC1CCCO1 (stereo not given) | n | x | n | n | x
CCN(CC)c1ccc2c(C)c(CN3CCOCC3)c(=O)oc2c1 | 20.6µM | n | n | 5.8µM | n
COc1ccc(C(=O)CSc2nc(=O)n(Cc3cccnc3)c3c2CCC3)cc1 | n | x | x | n | x
SMILES | SW480 rerep | RORg inh | ELG1 repair inh | MCF10A rereplic | Gal4-VP16 FLuc
CCOC(=O)c1c(NC(=O)/C=C/C(=O)O)sc(C)c1-c1ccc(Cl)cc1 | n | n | n | 2.9µM | n
O=C(COC(=O)c1cc(S(=O)(=O)N2CCCCC2)ccc1Cl)NC1CCS(=O)(=O)C1 (stereo not given) | n | x | u | n | x
O=C1CC(N2CCOCC2)C(=O)N1Cc1ccc(N2CCCC2=O)cc1 (stereo not given) | n | n | n | n | n
COc1cc2[nH]c(=S)nc(NCc3cccs3)c2cc1OC | n | 6.3µM | n | n | 13µM
COc1ccc(/C=C/C(=O)NC(=S)NNC(=O)c2cc(OC)c(OC)c(OC)c2)cc1 | n | n | 7.3µM | n | n
O=C(c1ccc(-c2ccccc2)cc1)C1CCCN(C(=O)c2ccncc2)C1 (stereo not given) | n | n | n | n | n
COc1cc(OC)cc(-c2nc3ccccc3c(=O)n2OC(=O)c2ccc(Br)cc2)c1 | u | 10µM | n | n | 11µM
CCN(C[C@H]1N[C@@](Cc2ccccc2)(C(=O)OC)[C@H]2C(=O)N(C)C(=O)[C@@H]12)S(=O)(=O)c1ccc(C(F)(F)F)cc1 | n | x | 23µM | u | x
O=C(c1ccncc1)N1CCC2(CCN(Cc3ccncc3)CC2)CC1 | x | n | x | x | n
Cc1cc(C)c2c(=O)n(CC(=O)Nc3cccc(Cl)c3C)sc2n1 | u | u | u | u | 3.2µM
CCOc1ccc(Nc2nc3cc(S(=O)(=O)CC)ccc3o2)cc1 | n | n | n | n | n
CCOC(=S)SCC(=O)Nc1nc(-c2ccc(Br)cc2)cs1 | u | 5µM | u | 8.2µM | 6.3µM
Cc1ccccc1CN(c1ccc(C(=O)Nc2ccccc2C(=O)NCc2ccco2)cc1)S(C)(=O)=O | n | n | 7.3µM | n | n
O=C(Nc1cccc(Cl)c1)Nc1cc(S(=O)(=O)N2CCCCC2)ccc1Cl | u | u | u | 6.5µM | u
CCCOc1ccc(/C=N/NC(=O)CSCc2ccc([N+](=O)[O-])cc2)cc1OCC | n | n | 23µM | n | n
COC(=O)c1c(NC(=O)CN2CCN(C(=O)c3ccco3)CC2)c2cc(C)ccc2n1C | n | n | 20.6µM | n | n
O=C1NC(=O)C2(COC(c3ccccc3Cl)OC2)S1 (stereo not given) | n | n | u | n | n
Cc1c(Cl)c(C(F)F)nn1CC(=O)NC1C(=O)N2C(C(=O)O)=C(CSc3nnnn3C)CSC12 (stereo not given) | n | n | n | n | n
Cc1ccccc1NC(=O)c1ccc(Nc2c([N+](=O)[O-])cc([N+](=O)[O-])c3ccccc23)cc1 | n | n | 18µM | n | n
CCN(CC)c1ccc(NC(=O)c2ccc(S(=O)(=O)N3CCOCC3)cc2)cc1 | n | x | u | u | x
COc1ccc(S(=O)(=O)N2CCOCC2)cc1N=Nc1sc(N)nc1-c1ccccc1 | n | n | n | n | n
CSCC[C@H](N)C(=O)N[C@@H](CO)C(=O)N[C@@H](CCCN=C(N)N)C(=O)N1CCC[C@H]1C(=O)N[C@@H](C)C(=O)N[C@@H](CS)C(=O)N1CCC[C@H]1C(=O)N[C@@H](CC(N)=O)C(=O)N[C@@H](CC(=O)O)C(=O)N[C@@H](CCCCN)C(=O)N[C@@H](Cc1ccc(O)cc1)C(=O)N[C@@H](CCC(=O)O)C(=O)O | x | n | x | x | n
Cc1cc(C)n2nc(SCc3cccc(S(=O)(=O)N(C)C)c3)nc2n1 | n | n | n | n | u
CCOC(=O)c1c[nH]c(=S)n1C | n | 11µM | u | n | n
Cn1cccc1/C=N/NC(=O)c1cccnc1 | n | n | n | u | n
SMILES | SW480 rerep | RORg inh | ELG1 repair inh | MCF10A rereplic | Gal4-VP16 FLuc
Cc1ccc(-c2nc3ccccc3o2)cc1NC(=O)Cc1cccs1 | n | n | n | n | n
O=C(N/N=C/c1cccnc1)c1cc(-c2ccccc2OCc2ccccc2)n[nH]1 | u | n | u | 15µM | n
CN=c1scc(-c2ccc(OC)cc2)n1/N=C(\C)c1cccnc1 | n | u | 18µM | n | u
CC(=O)SC1CC(=O)C=C2CCC3C4CCC(=O)OC4(C)CCC3C21C (stereo not given) | n | x | x | u | x
COc1ccc(N2CCN(S(=O)(=O)CCNC(=O)COc3ccccc3C)CC2)cc1 | n | x | u | n | x
Cc1ccc(CSCC(=O)N/N=C/c2ccc(OCC(=O)Nc3ccc(C)cc3)cc2)cc1 | n | n | u | u | n
COc1ccc(NC(=O)CN(C)C(=O)C2CCCO2)cc1 (stereo not given) | n | x | u | n | x

Source: PubChem
